Data taken from PubChem BioAssay (NCI).
The panel holds about 83,000 compounds, 20% with a hit somewhere; the sample as a whole holds those more often.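 Step 1: grow cells in 96-well plates. Step 2: add test compound at a single concentration. Step 3: incubate 48 h. Step 4: record percent growth.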 Activity calls are given as the source filed them.

What follows are compounds tested on NCI-H522 lung (assay: NCI-60 one-dose screen, 48 h (100 = growth as untreated, 0 = no growth, -100 = all killed)). Details: 10 µM unless noted.
Procedure: Growth inhibition of the NCI-H522 human Non-Small Cell Lung tumor cell line is measured as a screen for anti-cancer activity. Cells are grown in 96 well plates and exposed to the test compound for 48 hours. Compounds are tested at a single concentration, which is 10^-5 M for most compounds. The reported endpoint is percent growth (GI% or GIPRCNT), where numbers from 0 - 100% represent growth inhibition, and numbers from -100% - 0 represent cell death. For example, a value of 40 represents 60% growth inhibition. A value of 0 means no net growth occurred over the course of the experiment. A value of -40 indicates 40% of cells at the beginning of the experiment died by the end of the experiment. A value of -100 means all cells are dead at the end of the experiment.
NCI-60 Human Tumor Cell Lines Screen was performed using the standard one-dose NCI protocol, which is described in more detail at https://dtp.cancer.gov/discovery_development/nci-60/default.htm.
Compounds with GIPRCNT values below 10 were considered active. Activity score was based on GIPRCNT using the following formula: […]
Score is 0 for GIPRCNT values of 100 or above, 50 for GIPRCNT values of 0, and 100 for GIPRCNT values of -100.

| SMILES | growth |
| --- | --- |
| CC(=O)Oc1ccc(/C=C/C(=O)N[C@@H](Cc2ccccc2)C(O)C(=O)NCc2ccccc2)cc1OC(C)=O (stereo not given in full) | 17.2% (inactive) |
| COc1cc2oc(-c3cccc(C(=O)Nc4ccc(Cl)cc4)c3)cc(=O)c2c(OCCNC(=O)[C@@H](N)CCC(=O)O)c1OC | 82.8% (inactive) |
| N#Cc1cnn(C(=O)c2ccccc2Br)c1NC(=O)c1ccc(Br)cc1Cl | 102% (inactive) |
| Cc1occc1C(=O)NN1C(=O)/C(=C/C=C/c2ccc([N+](=O)[O-])o2)SC1=S | -91.5% (active) |
| Cc1cc(=O)oc2cc(OCCOc3ccc(/C=C/C(=O)Nc4ccccc4N)cc3)ccc12 | 3.88% (active) |
| O=c1cc(-c2ccccc2)oc2cc(OCCCC[P+](c3ccccc3)(c3ccccc3)c3ccccc3)cc(O)c12 | -81.9% (active) |
| COc1ccc(C2=NN(c3ccccc3)C(c3ccc(OC)c(OCc4ccccc4)c3)C2)cc1OC (stereo not given) | 78.2% (inactive) |
| CN(C)c1nc(NCCNS(=O)(=O)c2ccc(C(=O)/C=C/c3ccc(F)cc3)cc2)nc(Nc2ccc(F)cc2)n1 | -96.1% (active) |
| CN1CCN(c2ccc(C(=O)/C=C/c3cc(C(F)(F)F)cc(C(F)(F)F)c3)cc2)CC1 | -69.6% (active) |
| C=C1CC[C@@H]2[C@]3(C)COC(c4ccco4)O[C@@H]3CC[C@@]2(C)[C@@H]1C/C=C1/C(=O)OCC1OC(C)=O (stereo not given in full) | -29.9% (active) |
| Cc1ccc2c(N)c(C(=O)Nc3ccc(OC(F)(F)F)cc3)sc2n1 | 66.7% (inactive) |
| Cn1cc(-c2cc(N)n3nc(-c4cn(C)c5ncccc45)cc3n2)c2cccnc21 | 77% (inactive) |
| CC1(C)CC[C@]2(C(=O)O)CC[C@]3(C)C(=CCC4[C@@]5(C)C[C@@H](O)[C@@H]6OC(c7cccc(Br)c7)OC[C@@]6(C)C5CC[C@]43C)C2C1 (stereo not given in full) | 16.3% (inactive) |
| O=C1C(=Nc2ccc(F)c(Cl)c2)c2cccc3cccc1c23 | 104% (inactive) |
| COc1cc2oc(-c3cccc(C(=O)Nc4ccc(Cl)cc4)c3)cc(=O)c2c(OCC(=O)N[C@@H](Cc2ccccc2)C(=O)O)c1OC | 96.3% (inactive) |
| O=C(O)c1cccc(-c2ccc(/C=N/NC(=O)c3[nH]c4ccc(Br)cc4c3-c3ccccc3)o2)c1 | -12.6% (active) |
| Cc1ccc2c(c1)nc(-c1ccccc1)n2CC(=O)N=Nc1c(O)[nH]c2ccc(Br)cc12 | -60.7% (active) |
| C=C1CCC2C3(C)COC(c4cccs4)OC3CCC2(C)C1CC(Sc1ccccc1)C1=CCOC1=O (stereo not given) | 65.5% (inactive) |
| CC(=O)OC[C@@]1(C)C2CC[C@]3(C)C(CC=C4C5CC(C)(C)CC[C@]5(C(=O)Nc5ccc(C)cc5)CC[C@]43C)[C@@]2(C)C[C@@H](OC(C)=O)[C@@H]1OC(C)=O (stereo not given in full) | 48.9% (inactive) |
| Cc1ncsc1-c1ccc(CNC(=O)[C@@H]2C[C@@H](O)CN2C(=O)[C@@H](NC(=O)C2(F)CC2)C(C)(C)C)c(OCCOCCOCCOCCOc2nc(Nc3cc(S(C)(=O)=O)ccc3N[C@@H](c3cccc4c3OC(F)(F)O4)c3ncccc3Cl)nc(N3CCNCC3)n2)c1 | 100% (inactive) |

| SMILES | growth |
| --- | --- |
| O=C(NNc1nc2cc(F)ccc2n2c(CN3CC4CNCC4C3)ccc12)c1ccncn1 (stereo not given) | 32.1% (inactive) |
| C=C1CC[C@@H]2[C@]3(C)COC(c4cn[nH]c4-c4ccccc4)O[C@@H]3CC[C@@]2(C)[C@@H]1C/C=C1/C(=O)OCC1O (stereo not given in full) | 1.15% (active) |
| N/C(=N\c1nc2ccccc2s1)NC(=O)Nc1ccc(Cl)cc1Cl | -78.6% (active) |
| COc1ccc(C(=O)/C=C/c2cccc3ccccc23)cc1S(N)(=O)=O | -67% (active) |
| Cc1ccc(-n2c(-c3cc4ccccc4nc3Cl)noc2=O)cc1 | 62.7% (inactive) |
| COc1ccc2nc(Nc3cccc(NC(=O)c4ccc(CN5CCCN(C)CC5)c(C(F)(F)F)c4)c3)ccc2c1 | -50.7% (active) |
| CC(C)c1sc(NC(=O)c2cc(NC(=O)c3cc(NC(=O)c4nccn4C)cn3C)cn2C)nc1C(=O)NCCCN(C)C | 38.3% (inactive) |
| COc1cc(OC)c2c3nc4cc(C)c(C)cc4nc3n(CCN(C)C)c2c1 | 56.2% (inactive) |
| O=c1oc2ccccc2cc1-c1csc(N=Nc2c(O)[nH]c3ccc(Cl)cc23)n1 | 98.7% (inactive) |
| CC(=O)Oc1ccccc1C(=O)[Se]CC(=O)Nc1cccc(C(F)(F)F)c1 | -30.4% (active) |
| COc1cc(OC)cc(C(=O)Nc2cccc(-c3cn(-c4ccc(S(N)(=O)=O)cc4)nn3)c2)c1 | 69.1% (inactive) |
| O=C(O)Cn1c(O)c(/C=C2/C=c3cc4c(cc3=NC2=O)OCCO4)sc1=S | 103% (inactive) |
| COc1cc2c(c(OC)c1OC)C(=O)CC(c1cccc(NC(=O)c3cc([N+](=O)[O-])ccc3Cl)c1)O2 (stereo not given) | -27.1% (active) |
| COc1ccc(C2=NN(C(C)=O)C(c3ccc(OCc4ccc(Cl)cc4)c(OC)c3)C2)cc1OC (stereo not given) | 28.5% (inactive) |
| C=C1CC[C@@H]2[C@]3(C)COC(c4cn[nH]c4-c4ccc(F)cc4)O[C@@H]3CC[C@@]2(C)[C@@H]1C/C=C1/C(=O)OCC1O (stereo not given in full) | -59.7% (active) |
| O=C1NC(=O)c2c1c1c3cc(Br)ccc3[nH]c1c1oc3ccc(F)cc3c21 | -61.6% (active) |
| COc1ccc(C(=O)/C=C/c2ccccc2Br)cc1S(N)(=O)=O | -67% (active) |
| C#CCOc1cc(N(CC)CC)ccc1C(C(=O)NC(C)(C)C)N(C(=O)C1CCc2cc(F)ccc2O1)c1ccc(Br)cc1 (stereo not given) | 67.7% (inactive) |
| Cn1cc(-c2cc(N)n3nc(-c4cn(C)c5ccccc45)cc3n2)c2cc(Br)ccc21 | -62.7% (active) |
| O=C(NN1C(=O)/C(=C/C=C/c2ccc([N+](=O)[O-])o2)SC1=S)c1cccc(O)c1 | -96.6% (active) |
